Inconclusive results are not listed. Where a call stands in place of a potency, no number is given. Calls of active or inactive are those of the source. Calls come from the whole dose curve.

The nature of this experiment: qHTS assay to identify small molecule agonists of the progesterone receptor (PR) signaling pathway - cell viability counter screen (AID 1346799). Note: nearly all actives have a fitted effect of over 45% in size. As to conditions: PR-UAS-bla HEK293T viability, CellTiter-Glo luminescence, 16 h; series mostly up to 92.4 µM. The source says:
National Center for Advancing Translational Sciences [NCATS]
NIH Chemical Genomics Center [NCGC]
U.S. Environmental Protection Agency [EPA]
National Institutes of Environmental Health Sciences [NIEHS]
National Toxicology Program [NTP]
U.S. Food and Drug Administration [FDA]
Progesterone receptor (PR), a nuclear hormone receptor, plays an important role in development, metabolic homeostasis and reproduction. It is activated by the steroid hormone progesterone. Endocrine disrupting chemicals (EDCs) and their interactions with steroid hormone receptors like PR causes disruption of normal endocrine function. To identify the compounds that stimulate PR signaling, a PR-UAS-bla GripTite cell line i.e. PR-UAS-bla HEK293T (Invitrogen, Carlsbad, CA, USA) containing a beta-lactamase reporter gene under the control of an UAS response element was used to screen Tox21 10K compound library. The cytotoxicity of the Tox21 compound library against the PR-bla cell line was tested in parallel by measuring the cell viability using CellTiter-Glo assay in the same wells.
Tox21 Assay Protocol Summary:
PR-UAS-bla HEK293T cells were dispensed at 3,000 cells/5 uL of assay medium containing 2% charcoal stripped FBS per well into black wall/clear-bottom 1536-well plates using a Multidrop Combi (ThermoFisher Scientific, Waltham, MA) dispenser. After the assay plates were incubated at a 37C and 5% CO2 for 6 hr, 23 nL of compounds dissolved in DMSO, positive controls or DMSO only was transferred to the assay plate by a Pintool station (Kalypsys, San Diego, CA). The plates were incubated at 37C and 5% CO2 for 16 hr. Then 1 uL of LiveBLAzer B/G FRET substrate was added using a Flying Reagent Dispenser (FRD, Aurora Discovery, San Diego, CA), the plates were incubated at room temperature for 2 hours, and fluorescence intensity was measured by an Envision plate reader (PerkinElmer, Shelton, CT). For cell viability readout that measures cytotoxicity, 4 uL/well of CellTiter-Glo reagent was added into the assay plates using a FRD. After 30 min incubation at room temperature, the luminescence intensity in the plates was measured using a ViewLux (PerkinElmer) plate reader.
(Quantitative high-throughput screening tests each substance at several concentrations.)
Turning to `C=C(C)C(=O)OCCC(F)(F)C(F)(F)C(F)(F)C(F)(F)C(F)(F)C(F)(F)F`, the Potency result was “inactive”.

As to `CCNc1nc(N)nc(Cl)n1`, the Potency entry is “inactive”.

As for `CCN(CC)CCNC(=O)c1cc(Cl)c(N)cc1OC`, the Potency entry was “inactive”. Still for that read-out and setting: to `CC(C)(O)c1coc(S(=O)(=O)NC(=O)Nc2c3c(cc4c2CCC4)CCC3)c1` belongs “inactive”; to `COC(=O)c1sccc1S(N)(=O)=O`, “inactive”. The same measure, in the same setting: the value for `CCC(CO)(CO)[N+](=O)[O-]` was “inactive”; that for `COc1ccc(C)cc1` was “inactive”. On the same count and under the same terms, the value for `COc1cc(NCc2ccc3nc(N)nc(N)c3c2C)cc(OC)c1OC` was “inactive”.

`CCCCCCCCCCCCCCN(C)C`: the activity change, negative = cytotoxicity is 0% [at 19 µM] (inactive).

On to `COc1ccc(C(=O)NCc2ccc(OCCN(C)C)cc2)cc1OC`, for which the Potency entry was “inactive”. Take `COc1ccc(-n2nc(C(F)F)cc2-c2ccc(S(C)=O)cc2)cc1` (stereo not given): the Potency entry is “inactive”.

Turning to `O=C(O)CCS`, the Potency result was “inactive”. Consider `CC1CCCC(=O)C1=O` (stereo not given), for which the Potency entry is “inactive”. `COc1ccc(N)c([N+](=O)[O-])c1`: the Potency entry is “inactive”. Same read-out and setting: the value for `CCCCCc1ccco1` was “inactive”; that for `CC1CCC(C(C)CS)CC1S` (stereo not given) was “inactive”; that for `Cc1cn([C@H]2C[C@H](F)[C@@H](CO)O2)c(=O)[nH]c1=O` was “inactive”. Still for that read-out and setting: the value for `CC(=O)N[C@@H](Cc1ccc(O)cc1)C(=O)O` was “inactive”; that for `Nc1ccn([C@H]2CS[C@@H](CO)O2)c(=O)n1` was “inactive”. Same read-out and setting: the value for `CNC1CCCN(c2c(F)cc3c(=O)c(C(=O)O)cn(C4CC4)c3c2OC)C1` (stereo not given) was “inactive”. Consider `CC(=O)NCCO`, for which the Potency result was “inactive”.

Take `CC12CC3CC(C)(C1)CC(N)(C3)C2`: the Potency entry was “inactive”. Still for that read-out and setting: the value for `CC/C=C\C/C=C\C/C=C\CCCCCCCC(=O)OCC` was “inactive”; that for `CCCCCC` was “inactive”; that for `CCC(CO)(CO)CO` was “inactive”. The same measure, in the same setting: the value for `C/C(C=O)=C\c1ccccc1` was “inactive”; that for `COc1cc(NS(=O)(=O)c2ccc(N)cc2)nc(C)n1` was “inactive”; that for `C1CCCCC1` was “inactive”. Same read-out and setting: to `CCSC(=O)N(CC)CC` belongs “inactive”. Take `NC(=O)CCCCC(N)=O`: the Potency result was “inactive”. With `CC1=CC[C@@]23C[C@@H]1C(C)(C)[C@@H]2CC[C@H]3C`, the Potency entry is “inactive”.

With `CN1C(CSCC(F)(F)F)Nc2cc(Cl)c(S(N)(=O)=O)cc2S1(=O)=O` (stereo not given), the Potency result was “inactive”. The same measure, in the same setting: the value for `Cc1cc(CCCOc2c(C)cc(-c3noc(C(F)(F)F)n3)cc2C)on1` was “inactive”; that for `CCCCCCCCCCCCCCCCCC(=O)OCC(CC)CCCC` (stereo not given) was “inactive”. On the same count and under the same terms, to `O=C(O)CNC(=O)c1ccccc1I` belongs “inactive”; to `BrC(Br)C(Br)Br`, “inactive”; to `Nc1ccc(F)cc1`, “inactive”.

As to `O=c1[nH]c2cc(C(F)(F)F)c(N3CCOCC3)cc2n(CP(=O)(O)O)c1=O`, the Potency entry is “inactive”.

Turning to `NC(=O)c1ccccc1[N+](=O)[O-]`, the Potency entry was “inactive”. Still for that read-out and setting: to `C[C@@H]1C[C@H]2[C@@H]3CCC4=CC(=O)C=C[C@]4(C)[C@@]3(F)[C@@H](O)C[C@]2(C)[C@@]1(O)C(=O)COP(=O)(O)O` belongs “inactive”.

The record behind these values is PubChem BioAssay (Tox21).
